Assay results as given in the supplement of paper PMC12350171.
Counter-ions that a name gives are not always drawn. A number with no mark means an inactive call.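 Rule for the calls: active = normalised median growth AUC below 0.1 of DMSO control; inactive = AUC 0.1 or higher.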

How the values were obtained:
Assay in all cases: growth AUC normalised to DMSO control (median) (fraction of control); higher = less growth inhibition, active = hit call of the paper
Conditions in all cases: 20 µM
P. vulgatus RND KO = test system: P. vulgatus RND KO
Method in brief: (§1)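 Anaerobic growth was tracked hourly at OD578 for 24 h in 96-well plates of mGAM seeded at OD578 0.01 with each approved-drug library compound at 20 μM and 1% DMSO. Strains had first been passaged twice overnight without oxygen. Three biological replicates were run. The reported median is the area under the curve, calculated by the trapezoidal rule on curves truncated at entry into stationary phase and normalised to vehicle wells on the same plate.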

P. vulgatus WT = test system: P. vulgatus WT
Method in brief: as §1

[1] = test system: S. enterica typhimurium WT
Method in brief: as §1

[2] = test system: S. enterica typhimurium tolC KO
Method in brief: as §1
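Note: active when median AUC fell below 0.1.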

Row | SMILES | growth AUC normalised to DMSO control (P. vulgatus RND KO) | growth AUC normalised to DMSO control (P. vulgatus WT) | growth AUC normalised to DMSO control [1] | growth AUC normalised to DMSO control [2]
1 | O=C(O)Cc1csc(-c2ccc(Cl)cc2)n1 [Fenclozic acid] | 1.01 | 1.03 | 1.01 | 0.98
2 | CN(C)CCCN1c2ccccc2[S+]([O-])c2ccc(Cl)cc21 (stereo unspecified) [Chlorpromazine Sulfoxide] | 1.07 | 1.03 | 0.995 | 1.01
3 | CN1CCC[C@@H]1Cc1c[nH]c2ccc(CCS(=O)(=O)c3ccccc3)cc12 [Eletriptan] | 1.04 | 1.05 | 0.987 | 0.958
4 | Cc1[nH]cnc1CN1CCc2c(c3ccccc3n2C)C1=O [Alosetron hydrochloride] | 0.996 | 0.999 | 1 | 0.995
5 | C[C@@H]1C[C@H]2[C@@H]3C[C@H](F)C4=CC(=O)C=C[C@]4(C)[C@@]3(F)[C@@H](O)C[C@]2(C)[C@@]1(O)C(=O)COC(=O)C(C)(C)C [Flumethasone pivalate] | 0.995 | 1 | 0.999 | 1
6 | COc1ccc(CN2CCN(C(c3ccc(F)cc3)c3ccc(F)cc3)CC2)c(OC)c1OC [Lomerizine dihydrochloride] | 0.997 | 0.986 | 1.01 | 0.978
7 | CCOC(=O)[C@H](CCc1ccccc1)N[C@@H](C)C(=O)N(CC(=O)O)C1Cc2ccccc2C1 [Delapril Hydrochloride] | 1 | 0.999 | 1 | 0.987
8 | Cc1ccnc2c1NC(=O)c1cccnc1N2C1CC1 [Nevirapine] | 0.995 | 1.01 | 1 | 1
9 | N#Cc1cc(NC(=O)C(=O)O)c(Cl)c(NC(=O)C(=O)O)c1 [Lodoxamide] | 1 | 1.04 | 1 | 1.01
10 | C[C@H](O)[C@H](O)[C@H]1CNc2[nH]c(N)nc(=O)c2N1 [Sapropterin dihydrochloride] | 1.04 | 1.05 | 1.01 | 0.977
11 | Cc1nc2n(c(=O)c1CCN1CCC(c3noc4cc(F)ccc34)CC1)CCCC2O (stereo unspecified) [Paliperidone] | 0.976 | 0.958 | 0.997 | 0.985
12 | CC(=O)OC[C@H]1O[C@@H](n2ncc(=O)[nH]c2=O)[C@H](OC(C)=O)[C@@H]1OC(C)=O [Azaribine] | 0.972 | 0.956 | 1 | 1
13 | O=[N+]([O-])c1ccc(O)c2ncccc12 [Nitroxoline] | 0.0544 (active) | 0.0282 (active) | 0.237 | 0.169
14 | CC(C)c1nc(CN(C)C(=O)N[C@H](C(=O)N[C@@H](Cc2ccccc2)C[C@H](O)[C@H](Cc2ccccc2)NC(=O)OCc2cncs2)C(C)C)cs1 [Ritonavir] | 1.04 | 1.04 | 0.998 | 0.97
15 | Cc1ccc2c([nH]c(=O)c3c(=O)cc(C(=O)OCCC(C)C)oc32)c1C [Repirinast] | 0.94 | 0.943 | 1.01 | 0.924
16 | NC[C@H]1O[C@H](O[C@H]2[C@H](O)[C@@H](O[C@H]3O[C@H](CO)[C@@H](O)[C@H](N)[C@H]3O)[C@H](N)C[C@@H]2N)[C@H](N)[C@@H](O)[C@@H]1O [Kanamycin B] | 1.1 | 1.14 | 0.947 | 1.02
17 | CC(C)[C@H]1CC[C@H](C(=O)N[C@H](Cc2ccccc2)C(=O)O)CC1 [Nateglinide] | 0.977 | 0.999 | 0.994 | 0.968

Row | SMILES | growth AUC normalised to DMSO control (P. vulgatus RND KO) | growth AUC normalised to DMSO control (P. vulgatus WT) | growth AUC normalised to DMSO control [1] | growth AUC normalised to DMSO control [2]
18 | O=C(O)C[C@H](O)C[C@H](O)/C=C/c1c(C2CC2)nc2ccccc2c1-c1ccc(F)cc1 [Pitavastatin calcium] | 0.983 | 1 | 1.01 | 0.999
19 | CCOc1ccccc1OCCN[C@H](C)Cc1ccc(OC)c(S(N)(=O)=O)c1 [(R)-Tamsulosin hydrochloride] | 0.997 | 1.01 | 1 | 0.965
20 | O=c1[nH]c(=O)n([C@H]2C[C@H](O)[C@@H](CO)O2)cc1/C=C/Br [Brivudine] | 1.02 | 1.01 | 1 | 1.01
21 | O=c1[nH]c(=O)n(C2CCCO2)cc1F (stereo unspecified) [Tegafur] | 1 | 1.01 | 1 | 0.999
22 | O=S(=O)(c1cccc2cnccc12)N1CCCNCC1 [Fasudil Hydrochloride] | 1 | 1 | 1 | 1.01
23 | CCOc1ccc(NC(=O)CC(C)O)cc1 (stereo unspecified) [Bucetin] | 0.981 | 0.981 | 1 | 0.992
24 | CN1CCN(c2c(F)cc3c(=O)c(C(=O)O)cn4c3c2OCN4C)CC1 [Marbofloxacin] | 0.0125 (active) | 0.0111 (active) | 0.00445 (active) | 0.00216 (active)
25 | O=C1CC[C@@H](C(=O)N2CSC[C@H]2C(=O)O)N1 [Pidotimod] | 0.991 | 0.993 | 1 | 0.991
26 | CCCCCCCCCCCCCCCCCCCCCC(=O)Nc1ccn([C@@H]2O[C@H](CO)[C@@H](O)[C@@H]2O)c(=O)n1 [Enocitabine] | 1.01 | 1.04 | 1.01 | 1
27 | CC(C)COC(=O)OCN1C(=O)CN(CCN2CC(=O)N(COC(=O)OCC(C)C)C(=O)C2)CC1=O [Sobuzoxane] | 1.04 | 1.08 | 0.998 | 1
28 | CN[C@@H]1[C@@H](O[C@H]2O[C@H](CO)[C@@H](N)[C@H](O)[C@H]2O)OC2C[C@@H](N)[C@@H](O[C@H]3[C@H](O)[C@@H](O)[C@H](N)C[C@@H]3N)OC2[C@@H]1O (stereo partly specified) [Apramycin] | 1 | 0.998 | 1.01 | 0.996
29 | CCN1/C(=C/C=C/C=C/c2sc3ccccc3[n+]2CC)Sc2ccccc21 [Dithiazanine iodide] | – | 1.02 | 1 | 0.695
30 | CC1(C)S[C@@H]2[C@H](NC(=O)[C@H](N)c3ccccc3)C(=O)N2[C@H]1C(=O)O [Ampicillin sodium salt] | – | – | 0.773 | 0.112
31 | CO/N=C(\C(=O)N[C@@H]1C(=O)N2C(C(=O)OCOC(=O)C(C)(C)C)=C(/C=C\c3scnc3C)CS[C@H]12)c1csc(N)n1 [Cefditoren Pivoxil] | – | – | 0.905 | 0.387
32 | COc1cccc2c1C(=O)c1c(O)c3c(c(O)c1C2=O)C[C@@](O)(C(=O)CO)C[C@@H]3O[C@H]1C[C@H](N)[C@@H](O)[C@H](C)O1 [Epirubicin hydrochloride] | 1.02 | 0.961 | 1 | 0.0212 (active)
33 | CN1CCN(C2Cc3ccccc3Sc3ccc(Cl)cc32)CC1 (stereo unspecified) [Octoclothepin maleate salt] | 1.05 | 1.05 | 0.981 | 0.929
34 | Cc1ccc(C(=O)c2cc(O)c(O)c([N+](=O)[O-])c2)cc1 [Tolcapone] | 0.474 | 0.0123 (active) | 0.993 | 0.91
